Measurements published in PubChem BioAssay.
Active and inactive are the calls of the source.

Legend:
[1] = optical density shifts of acrAB sulA E. coli – strain DRC41, OD650, 48 h, E. coli filamentation inducer project, primary screen (AID 1152); conditions: higher = more signal, called active from +8 up or from −8 down;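 further: E. coli MC1000 strain DRC41 lacking acrAB efflux pump and sulA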
[2] = probe aLefty1 binding on compound microarray – biochemical, small-molecule microarray, 635/667 nm fluorescence, primary screen (AID 1153); conditions: higher = more signal;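 further: score merges spot fluorescence with signal-to-noise ratio from the scanned slide images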
[3] = plasmodial surface anion channel blockers, osmotic lysis – cell-based, P. falciparum Indochina, OD700, 1 h, primary screen (AID 1154); conditions: P. falciparum Indochina infected RBC osmotic lysis, higher = more signal, called active from +8 up or from −8 down
[4] = plasmodial surface anion channel blockers, osmotic lysis – cell-based, P. falciparum Indochina, OD700, 2 h, primary screen (AID 1155);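 further: lysis reports solute entry through the parasite surface anion channel PSAC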; conditions: P. falciparum Indochina infected erythrocytes, higher = more signal, called active from +8 up or from −8 down
[5] = changes in parasitized red cell lysis, either direction – P. falciparum Indochina, OD700, 3 h, PSAC antagonist project, primary screen (AID 1156); conditions: P. falciparum-infected erythrocytes, osmotic lysis, higher = more signal, called active from +8 up or from −8 down
[6] = plasmodial surface anion channel blockers, osmotic lysis – cell-based, P. falciparum Indochina, OD700, 18 h, primary screen (AID 1157); conditions: P. falciparum Indochina infected erythrocytes, osmotic lysis OD700, 18 h; higher = more signal, called active from +8 up or from −8 down
[7] = S6 kinase pathway phospho-S6 level changes – cell-based, A549, cytoblot, luminescence, serum-stimulated, primary screen (AID 1158); conditions: 5 h, higher = more signal;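 further: serum-stimulated A549 lung adenocarcinoma cells; signal is phosphorylated S6 detected by cytoblot immunostaining with HRP secondary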
[8] = biological target: NADPH oxidase 2 (Homo sapiens) (UniProt P04839); assay: compounds shifting NOX2 Amplex Red fluorescence – cell-based, HEK293-NOX2, PMA-stimulated, NOX inhibitor project, primary screen (AID 1159); conditions: 45 min, higher = more signal, called active from +8 up or from −8 down; further: test concentration not given here
NADPH oxidase 2 (Homo sapiens), sequence (P04839 whole entry, looked up): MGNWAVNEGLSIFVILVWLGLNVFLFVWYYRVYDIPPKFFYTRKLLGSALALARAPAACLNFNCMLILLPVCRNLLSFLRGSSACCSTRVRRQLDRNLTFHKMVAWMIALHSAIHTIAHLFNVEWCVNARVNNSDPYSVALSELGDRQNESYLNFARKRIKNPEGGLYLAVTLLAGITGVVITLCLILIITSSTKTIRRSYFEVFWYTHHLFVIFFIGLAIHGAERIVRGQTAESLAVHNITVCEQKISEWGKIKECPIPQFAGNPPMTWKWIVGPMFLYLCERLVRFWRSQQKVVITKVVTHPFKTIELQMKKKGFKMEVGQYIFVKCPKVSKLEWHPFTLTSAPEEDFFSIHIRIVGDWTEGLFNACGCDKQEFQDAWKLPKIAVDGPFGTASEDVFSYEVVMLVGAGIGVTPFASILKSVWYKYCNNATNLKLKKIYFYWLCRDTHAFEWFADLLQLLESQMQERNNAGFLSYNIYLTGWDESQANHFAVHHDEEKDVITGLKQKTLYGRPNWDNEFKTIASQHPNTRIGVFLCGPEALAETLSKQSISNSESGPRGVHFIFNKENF

[9] = biological target: NADPH oxidase 4 (Homo sapiens) (UniProt Q9NPH5); assay: compounds shifting NOX4 Amplex Red fluorescence – cell-based, HEK293-NOX4, tetracycline-induced, NOX inhibitor project, primary screen (AID 1160); conditions: HEK293-NOX4, Amplex Red H2O2 fluorescence, 45 min; higher = more signal, called active from +8 up or from −8 down
NADPH oxidase 4 (Homo sapiens), sequence (Q9NPH5 whole entry, looked up): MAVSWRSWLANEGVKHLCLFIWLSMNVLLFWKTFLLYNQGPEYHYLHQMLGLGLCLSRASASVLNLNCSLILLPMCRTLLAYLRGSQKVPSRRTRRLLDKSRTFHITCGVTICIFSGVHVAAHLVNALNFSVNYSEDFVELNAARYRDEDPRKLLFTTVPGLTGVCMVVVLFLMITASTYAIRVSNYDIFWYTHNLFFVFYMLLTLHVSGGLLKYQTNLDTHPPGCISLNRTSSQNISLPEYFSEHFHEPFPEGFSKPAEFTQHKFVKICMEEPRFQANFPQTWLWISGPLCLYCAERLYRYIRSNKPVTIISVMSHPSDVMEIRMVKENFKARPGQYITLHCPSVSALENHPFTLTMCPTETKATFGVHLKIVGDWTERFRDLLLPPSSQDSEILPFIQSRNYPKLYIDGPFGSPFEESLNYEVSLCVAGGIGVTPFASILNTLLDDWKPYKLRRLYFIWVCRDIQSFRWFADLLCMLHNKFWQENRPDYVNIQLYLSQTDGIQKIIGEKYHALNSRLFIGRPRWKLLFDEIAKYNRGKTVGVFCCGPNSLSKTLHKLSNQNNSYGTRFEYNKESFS

[10] = biological target: NADPH oxidase 5 (Homo sapiens) (UniProt Q96PH1); assay: compounds shifting NOX5 Amplex Red fluorescence – cell-based, HEK293-NOX5, NOX inhibitor project, primary screen (AID 1161); conditions: HEK293-NOX5, ionomycin, 45 min, higher = more signal
NADPH oxidase 5 (Homo sapiens), sequence (Q96PH1 whole entry, looked up): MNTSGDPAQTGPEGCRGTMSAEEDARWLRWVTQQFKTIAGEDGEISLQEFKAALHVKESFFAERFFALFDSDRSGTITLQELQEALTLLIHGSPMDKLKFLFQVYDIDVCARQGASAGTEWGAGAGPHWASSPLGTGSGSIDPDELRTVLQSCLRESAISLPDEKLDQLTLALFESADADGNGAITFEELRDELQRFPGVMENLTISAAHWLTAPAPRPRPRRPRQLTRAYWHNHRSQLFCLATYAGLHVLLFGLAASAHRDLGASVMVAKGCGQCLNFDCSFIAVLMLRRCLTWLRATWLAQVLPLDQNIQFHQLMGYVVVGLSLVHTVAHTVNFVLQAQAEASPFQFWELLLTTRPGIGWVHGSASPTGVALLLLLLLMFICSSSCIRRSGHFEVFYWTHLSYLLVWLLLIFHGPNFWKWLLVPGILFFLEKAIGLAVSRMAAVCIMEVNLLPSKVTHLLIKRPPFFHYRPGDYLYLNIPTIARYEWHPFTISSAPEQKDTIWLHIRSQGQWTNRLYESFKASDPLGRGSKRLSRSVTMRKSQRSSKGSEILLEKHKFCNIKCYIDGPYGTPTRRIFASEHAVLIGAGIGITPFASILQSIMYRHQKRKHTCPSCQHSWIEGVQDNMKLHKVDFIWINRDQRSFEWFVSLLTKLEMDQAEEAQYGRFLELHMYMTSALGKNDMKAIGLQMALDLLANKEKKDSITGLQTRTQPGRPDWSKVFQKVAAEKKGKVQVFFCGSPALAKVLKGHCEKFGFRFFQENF

[11] = compound effects on lung adenocarcinoma cell viability – A549, calcein-AM fluorescence, 48 h, basal, profiling panel (AID 1162); conditions: higher = more signal; further: test concentration not given here
[12] = compound effects on differentiated 3T3-L1 adipocyte viability – cell-based, 3T3-L1 adipocytes, calcein-AM fluorescence, 48 h, basal, profiling panel (AID 1163); conditions: 3T3-L1 adipocytes viability, higher = more signal; further: test concentration not given here
[13] = compound effects on hepatocellular carcinoma cell viability – HepG2, calcein-AM fluorescence, 48 h, basal, profiling panel (AID 1164); conditions: higher = more signal; further: test concentration not given here
[14] = compound effects on multiple myeloma cell viability – MM1S, calcein-AM fluorescence, 48 h, basal, profiling panel (AID 1165); conditions: higher = more signal; further: test concentration not given here
[15] = calcein-AM signal in unstimulated myeloma cells – cell-based, calcein-AM fluorescence, 48 h, PK04 Diversity Set, profiling panel (AID 1166); conditions: RPMI8226 myeloma viability, higher = more signal;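 further: cells grown under basal conditions without added stimulus; test concentration not given here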
[16] = JC-1 mitochondrial signal, unstimulated HepG2 cells – cell-based, JC-1 fluorescence, 24 h, 100 nL compound, profiling panel (AID 1167); conditions: HepG2 mitochondrial potential, higher = more signal; further: test concentration not given here
[17] = JC-1 mitochondrial signal, unstimulated adipocytes – cell-based, JC-1 fluorescence, 3T3-L1 adipocytes, 24 h, 100 nL compound, profiling panel (AID 1168); conditions: JC-1 mitochondrial fluorescence, higher = more signal, called active from +8 up or from −8 down; further: test concentration not given here
[18] = JC-1 mitochondrial signal, unstimulated myeloma cells – cell-based, JC-1 fluorescence, RPMI8226, 24 h, 100 nL compound, profiling panel (AID 1169); conditions: JC-1 mitochondrial potential fluorescence, higher = more signal; further: test concentration not given here
[19] = JC-1 mitochondrial signal, unstimulated MM1S myeloma – cell-based, JC-1 fluorescence, 24 h, 100 nL compound, profiling panel (AID 1170); conditions: MM1S mitochondrial potential, higher = more signal; further: test concentration not given here
[20] = resazurin metabolic signal in A549 cells – cell-based, resazurin fluorescence, 24 h, PK04 Diversity Set, profiling panel (AID 1171); conditions: A549 viability, higher = more signal, called active from +8 up or from −8 down; further: test concentration not given here

## C=CC(CO)NC(=O)OCC1c2ccccc2-c2ccccc21 (stereo not given)
[1]
  z-score: -0.878 (inactive)
[2]
  composite z-score: -0.188
[3]
  z-score: -0.0039 (inactive)
[4]
  z-score: -0.124 (inactive)
[5]
  z-score: -1.03 (inactive)
[6]
  z-score: 0.182 (inactive)
[7]
  z-score: 0.078
[8]
  z-score: -0.385 (inactive)
[9]
  z-score: 0.0866 (inactive)
[10]
  z-score: 0.23
[11]
  z-score: -0.454
[12]
  z-score: 0.351
[13]
  z-score: -0.479
[14]
  z-score: -1.07
[15]
  z-score: 0.0644
[16]
  z-score: -0.692
[17]
  z-score: 0.386 (inactive)
[18]
  z-score: 0.534
[19]
  z-score: 0.128
[20]
  z-score: -0.62 (inactive)

## CN(C)C(=O)[C@@]1(CCS(=O)(=O)c2ccccc2)N=C(c2ccc(OCCCO)cc2)O[C@H]1c1ccccc1N=[N+]=[N-]
[1]
  z-score: 0.395 (inactive)
[2]
  composite z-score: -0.148
[3]
  z-score: 28.1 (active)
[4]
  z-score: 27.4 (active)
[5]
  z-score: 1.78 (inactive)
[6]
  z-score: 2.09 (inactive)
[7]
  z-score: -0.76
[8]
  z-score: -2.01 (inactive)
[9]
  z-score: -0.478 (inactive)
[10]
  z-score: -0.984
[11]
  z-score: 0.137
[12]
  z-score: -0.471
[13]
  z-score: 1.27
[14]
  z-score: -1.68
[15]
  z-score: -0.941
[16]
  z-score: 0.121
[17]
  z-score: -0.477 (inactive)
[18]
  z-score: -1.32
[19]
  z-score: -0.591
[20]
  z-score: -0.217 (inactive)

## COCCCNC(=O)[C@@H]1c2ccccc2C(=O)N(C2CCCCC2)[C@H]1c1ccc(CO)cc1
[1]
  z-score: 0.416 (inactive)
[2]
  composite z-score: 0.0839
[3]
  z-score: 0.794 (inactive)
[4]
  z-score: -0.0928 (inactive)
[5]
  z-score: 0.65 (inactive)
[6]
  z-score: -0.51 (inactive)
[7]
  z-score: 2.35
[8]
  z-score: 0.422 (inactive)
[9]
  z-score: -1.61 (inactive)
[10]
  z-score: -0.915
[11]
  z-score: 1.83
[12]
  z-score: 1.15
[13]
  z-score: 1.05
[14]
  z-score: 0.777
[15]
  z-score: -0.559
[16]
  z-score: 2.49
[17]
  z-score: -0.154 (inactive)
[18]
  z-score: 0.107
[19]
  z-score: -1.17
[20]
  z-score: 1.19 (inactive)

## C=C(/C(=C/C[C@@H](OC(C)=O)c1ccccc1OCCO)c1cc(C(=O)OC)ccc1OC)C(C)C
[1]
  z-score: 0.516 (inactive)
[2]
  composite z-score: -0.0545
[3]
  z-score: 14.6 (active)
[4]
  z-score: 2.61 (inactive)
[5]
  z-score: 1.4 (inactive)
[6]
  z-score: 0.994 (inactive)
[7]
  z-score: 0.0105
[8]
  z-score: 1.58 (inactive)
[9]
  z-score: -0.286 (inactive)
[10]
  z-score: -1.43
[11]
  z-score: 0.793
[12]
  z-score: -0.515
[13]
  z-score: 0.561
[14]
  z-score: -3.21
[15]
  z-score: -1.11
[16]
  z-score: 0.605
[17]
  z-score: 0.118 (inactive)
[18]
  z-score: 0.367
[19]
  z-score: -0.503
[20]
  z-score: 0.583 (inactive)
